A selection: hits, their analogues and other compounds. The true share with any hit is near 10%.
BAZ2B inh: inhibitors of human BAZ2B bromodomain. Q9UIF8. AlphaScreen BAZ2B-H3K14Ac peptide displacement. Potency, µM (series often up to 114 µM), actives largely listed as inhibitors. 4.4% of 360,000 active. AID 504333; also: nearly all actives have a fitted effect of over 60% in size
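Complex of BAZ2B and biotin-H3K14Ac (50 nM apiece) forms over 30 min at RT, then faces library compounds up to 110 uM for another 30 min; AlphaScreen beads added, 20 min dark incubation, luminescence read.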
GLS inh: inhibitors of human glutaminase (GLS); O94925; GLS enzymatic activity, qHTS titration; Potency, µM (doses to about 45.5 µM), hits mostly inhibitors; 0.21% of 410,000 active
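hKGA; 45 mM KH2PO4 pH 8.2 + 0.02% Tween-20; cpd via pin tool; 1 mM Gln soln; GluOx/HRP/Amplex Red; RT 30 min; fluor. t0 & final.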
JMJD2A Tudor inh: JMJD2A Tudor domain (human) inhibition; O75164; AlphaScreen JMJD2A-Tudor / H3K4me3 peptide binding; Potency, µM (titrated, usually from 114 µM), hits mostly inhibitors; 4.4% of 390,000 active; also: nearly all actives have a fitted effect of over 50% in size
G9a inh: inhibitors of human histone lysine methyltransferase G9a; G9a H3K9 monomethylation, AlphaScreen, 2 h; 8.8% of 350,000 active; Q96KQ7; Potency, µM (doses to about 102 µM), actives largely listed as inhibitors; AID 504332; also: nearly all actives have a fitted effect of over 75% in size
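AlphaScreen read-out: biotin-H3K9 peptide (500 nM) methylation by 20 nM enzyme with 20 uM SAM, 2 h at room temperature after 15 min compound preincubation; anti-monomethyl H3K9 antibody plus donor/acceptor beads, 10 min dark.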
HP1b chromo inh: inhibitors of HP1-beta chromodomain binding to methylated histone tails; AID 540317; P83916; AlphaScreen HP1-beta / biotin-H3K9me3 peptide binding; 0.56% of 390,000 active; Potency, µM (top dose mostly 114 µM), hits mostly inhibitors; also: nearly all actives have a fitted effect of over 70% in size
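AlphaScreen: HP1-beta (50 nM) preformed 30 min with biotin-H3(1-18)K9me3 peptide (50 nM) in PBS pH 7.4, 0.01% Tween-20. Compound added for 30 min at RT, then streptavidin donor/nickel chelate acceptor beads (10 ug/mL) for 30 min.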
L3MBTL1 block: L3MBTL1 (human) inhibition | AlphaScreen L3MBTL1–H3K9me1 peptide binding | Q9Y468 | 0.66% of 230,000 active | Potency, µM (doses to about 57.1 µM), most hits filed as inhibitors; also: nearly all actives have a fitted effect of over 60% in size
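L3MBTL1 50 nM + b-AHA-H3(1-15)K9me1 75 nM, 30 min RT; compound added, 30 min RT; streptavidin donor/Ni-chelate acceptor beads 10 ug/mL each final, 30 min RT dark; AlphaScreen read.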
Hits are given with their value; [ ] = another dose, or the depositor's remark. Calls follow the shape of the dose curve; as a rule, active = well fitted curve in the direction sought with a large enough effect; inconclusive = small, poorly fitted or top-dose-only effect, or another doubt; inactive = no such curve, though single readings can be large; an effect the other way counts as inactive or inconclusive.

How did COc1ccccc1N1CCN(CCOc2c(OC)cccc2OC)CC1 do in these assays?
BAZ2B inh: inactive; GLS inh: inactive; JMJD2A Tudor inh: inactive; G9a inh: 40µM; HP1b chromo inh: inactive

What do the screens show for `CCOC(=O)c1ccc(OCC2c3cc(OC)c(OC)cc3CCN2C(=O)c2ccc(S(=O)(=O)N3CCCC3)cc2)cc1` (stereo not given)?
BAZ2B inh: inactive; GLS inh: inactive; JMJD2A Tudor inh: inactive; G9a inh: inactive; HP1b chromo inh: inactive

What do the screens show for `CCOC(=O)c1cccnc1SCC(=O)Nc1ccc(C)cc1C`?
BAZ2B inh: inactive; GLS inh: inactive; JMJD2A Tudor inh: inactive; G9a inh: inactive; HP1b chromo inh: inactive

What do the screens show for `O=S(=O)(NCCc1ccccc1)c1ccc(Br)cc1`?
BAZ2B inh: inactive; GLS inh: inactive; JMJD2A Tudor inh: inactive; G9a inh: inactive; HP1b chromo inh: inactive; L3MBTL1 block: inactive

How did O=C(CCCCCNC(=S)Nc1ccc(Cl)cc1)C[N+](=O)[O-] do in these assays?
BAZ2B inh: inactive; GLS inh: inactive; JMJD2A Tudor inh: inactive; G9a inh: inconclusive; HP1b chromo inh: inconclusive; L3MBTL1 block: inactive

How did O=C(NCc1ccccn1)Nc1cccc(NC(=O)NCc2ccccn2)c1 do in these assays?
BAZ2B inh: inactive; GLS inh: inactive; JMJD2A Tudor inh: inactive; G9a inh: inactive; HP1b chromo inh: inactive; L3MBTL1 block: inactive[11.4 µM]

Results for Cc1ccc2occ(CC(=O)Nc3ccc(Cl)c(C(F)(F)F)c3)c2c1 ?
BAZ2B inh: inactive; GLS inh: inactive; JMJD2A Tudor inh: inactive; G9a inh: inactive; HP1b chromo inh: inactive

Results for Cc1ccc(S(=O)(=O)N/N=C\c2ccc(Cl)c([N+](=O)[O-])c2)cc1 ?
BAZ2B inh: inconclusive; GLS inh: inactive; JMJD2A Tudor inh: inconclusive; G9a inh: 7.9µM; HP1b chromo inh: inactive; L3MBTL1 block: inactive

How did CC(C)C(NC(=O)c1ccccc1F)C(=O)NCc1ccccc1 (stereo not given) do in these assays?
BAZ2B inh: inactive; GLS inh: inactive; JMJD2A Tudor inh: 39.8µM; G9a inh: inactive; HP1b chromo inh: inactive

What do the screens show for `Cc1cc(C)cc(C(=O)Nc2c3c(nn2-c2ccccc2C)CS(=O)(=O)C3)c1`?
BAZ2B inh: inactive; GLS inh: inactive; JMJD2A Tudor inh: inactive; G9a inh: inactive; HP1b chromo inh: inactive

What do the screens show for `COC(=O)c1ccc(C2/C(=C(/O)c3ccc4c(c3)CC(C)O4)C(=O)C(=O)N2CCN2CCOCC2)cc1` (stereo not given)?
BAZ2B inh: inactive; GLS inh: inactive; JMJD2A Tudor inh: inconclusive; G9a inh: 50µM; HP1b chromo inh: inactive

Results for c1ccc2c3c([nH]c2c1)C(C1CCCCC1)N(Cc1ncc[nH]1)CC3 (stereo not given) ?
BAZ2B inh: inconclusive; GLS inh: inconclusive; JMJD2A Tudor inh: inconclusive; G9a inh: 45µM; HP1b chromo inh: inactive; L3MBTL1 block: inactive

Results for CC(C)Oc1ccc(CNC(=O)c2sc3ncccc3c2-n2cccc2)cc1 ?
BAZ2B inh: inactive; GLS inh: inactive; JMJD2A Tudor inh: inactive; G9a inh: inactive; HP1b chromo inh: inactive

How did CCCCn1c(=O)[nH]c(=O)c2c1nc(Cn1ncc(Cl)c(Cl)c1=O)n2CCC do in these assays?
BAZ2B inh: inactive; GLS inh: inactive; JMJD2A Tudor inh: inconclusive; G9a inh: 35µM; HP1b chromo inh: inactive

How did COc1ccc2c(c1)CC(C(=O)Nc1cc(Cl)ccc1C)CO2 (stereo not given) do in these assays?
BAZ2B inh: inactive; GLS inh: inactive; JMJD2A Tudor inh: inactive; G9a inh: inactive; HP1b chromo inh: inactive

Results for Cn1c(SCC(=O)c2ccc(O)c(O)c2)nnc1-c1cccs1 ?
BAZ2B inh: 50µM; GLS inh: inactive; JMJD2A Tudor inh: 25µM; HP1b chromo inh: inactive; L3MBTL1 block: inactive

How did COc1ccc(C)cc1NC(c1nnc(-c2ccccc2)o1)c1ccc(F)cc1Cl (stereo not given) do in these assays?
BAZ2B inh: inconclusive; GLS inh: inactive; JMJD2A Tudor inh: inactive; G9a inh: inconclusive; HP1b chromo inh: inactive

Compound activity (PubChem BioAssay)
